Active and inactive are the calls of the source. How the calls were made is not given here.
Each compound was assayed against Microtubule-associated protein tau (Homo sapiens) (UniProt P10636) (assay: Tau Fibrillization assay). Settings: His6-htau40 arachidonic acid fibrillization, TEM filament length; at 0.72 µM; stronger effect = lower value.
From the text: NIH Molecular Libraries Screening Centers Network [MLSCN] NIH Chemical Genomics Center [NCGC] MLSCN Grant: 1 X01 MH079825-01 Assay Provider: Jeffrey A. Kuret, Ohio State University NCGC Assay Overview: A number of solution-based assays are available for quantifying the amount of aggregated protein, such as fluorescence spectroscopy, sedimentation, and static and laser light scattering. However, none of these methods allows direct visualization of filaments. Transmission electron microscopy (TEM) can complement these solution-based assays by providing information on filament morphology and length distributions. In vitro fibrillization of htau40 was performed in the presence or absence of selected compounds. The resultant filaments were detected after absorption onto formvar and carbon coated grids and examined by TEM. Random digital images of each experimental condition were obtained, imported into imaging software, and quantified for filament length and number.
NCGC Assay Protocol Summary Aggregation of His6-htau40 (5 uM final concentration) in assembly buffer was induced with arachidonic acid (50 uM final concentration) in the presence or absence of selected library compounds. Each compound was tested at IC50 and four times the IC50values as determined by the tau ThS binding assay. After incubation (18 h at 37 degrees Celsius), reactions were diluted 5-fold in distilled water and assayed by transmission electron microscopy as described previously (Necula and Kuret, 2004). […] 28(3), 251-60. Necula, M., Chirita, C. N., and Kuret, J. (2003) J. Biol. Chem. 278, 46674-46680.

Chain of Microtubule-associated protein tau (Homo sapiens) (P10636 whole entry, looked up): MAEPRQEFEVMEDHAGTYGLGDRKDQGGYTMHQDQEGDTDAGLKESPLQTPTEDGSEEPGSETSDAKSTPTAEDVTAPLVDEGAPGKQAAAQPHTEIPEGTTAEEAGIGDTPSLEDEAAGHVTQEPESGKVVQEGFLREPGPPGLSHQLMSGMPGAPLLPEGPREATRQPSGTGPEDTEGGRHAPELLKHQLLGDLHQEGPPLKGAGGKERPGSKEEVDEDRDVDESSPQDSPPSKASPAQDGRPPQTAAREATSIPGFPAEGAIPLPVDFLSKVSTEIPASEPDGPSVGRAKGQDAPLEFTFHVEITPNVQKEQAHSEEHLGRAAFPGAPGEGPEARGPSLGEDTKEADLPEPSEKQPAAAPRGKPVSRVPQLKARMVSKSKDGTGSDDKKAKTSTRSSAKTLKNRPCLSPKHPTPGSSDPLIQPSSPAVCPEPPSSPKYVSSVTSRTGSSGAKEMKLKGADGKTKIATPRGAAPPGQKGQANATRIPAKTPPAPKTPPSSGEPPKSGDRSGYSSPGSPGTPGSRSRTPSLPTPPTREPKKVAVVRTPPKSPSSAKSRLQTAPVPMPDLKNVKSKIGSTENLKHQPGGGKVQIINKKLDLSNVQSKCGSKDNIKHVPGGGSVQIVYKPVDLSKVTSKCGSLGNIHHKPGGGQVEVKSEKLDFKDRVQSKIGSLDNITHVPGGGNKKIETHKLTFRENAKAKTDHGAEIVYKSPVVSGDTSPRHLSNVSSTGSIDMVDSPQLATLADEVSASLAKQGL

For `CN(C)c1ccc(C(=C2C=CC(=[N+](C)C)C=C2)c2ccc(N(C)C)cc2)cc1`, which filament length is on record?
Its filament length is 50.3% (active).

Same assay, conditions: His6-htau40 arachidonic acid fibrillization, TEM filament length; at 0.76 µM; stronger effect = lower value

How did the filament length turn out when `Cc1cc(-c2ccc(N=Nc3ccc4c(S(=O)(=O)O)cc(S(=O)(=O)O)c(N)c4c3O)c(C)c2)ccc1N=Nc1ccc2c(S(=O)(=O)O)cc(S(=O)(=O)O)c(N)c2c1O` was run?
Its filament length is 91.8% (inactive).

Same assay, conditions: His6-htau40 arachidonic acid fibrillization, TEM filament length; at 4 µM; stronger effect = lower value

Which filament length does the source give for `CN(C)c1ccc(/C=C2/C(=O)Nc3ccccc32)cc1` here?
Its filament length is 41.8% (active).

Same assay, conditions: His6-htau40 arachidonic acid fibrillization, TEM filament length; at 6.4 µM; stronger effect = lower value

Which filament length does the source give for `N=C1C=CC(=C(c2ccc(N)cc2)c2ccc(N)cc2)C=C1` here?
Its filament length is 50.8% (active).

Same assay, conditions: His6-htau40 arachidonic acid fibrillization, TEM filament length; at 8.2 µM; stronger effect = lower value

For `COc1cccc2c1C(=N)c1c(O)c3c(c(O)c1C2=O)C[C@](O)(C(C)=O)C[C@@H]3O[C@H]1C[C@H](N)[C@@H](O)[C@H](C)O1`, which filament length is on record?
The filament length was 86.9% (inactive).

Same assay, conditions: His6-htau40 arachidonic acid fibrillization, TEM filament length; at 8.4 µM; stronger effect = lower value

`Cc1ccc2nc(-c3ccc(N=Nc4cc(S(=O)(=O)O)c5ccccc5c4O)cc3)sc2c1S(=O)(=O)O` was tested. Which filament length did it give?
The filament length was 111% (inactive).

Same assay, conditions: His6-htau40 arachidonic acid fibrillization, TEM filament length; filament length at lower concentration; at 0.18 µM; stronger effect = lower value

Which filament length does the source give for `CN(C)c1ccc(C(=C2C=CC(=[N+](C)C)C=C2)c2ccc(N(C)C)cc2)cc1` here?
The filament length was 109%.

Same assay, conditions: His6-htau40 arachidonic acid fibrillization, TEM filament length; filament length at lower concentration; at 0.19 µM; stronger effect = lower value

With `Cc1cc(-c2ccc(N=Nc3ccc4c(S(=O)(=O)O)cc(S(=O)(=O)O)c(N)c4c3O)c(C)c2)ccc1N=Nc1ccc2c(S(=O)(=O)O)cc(S(=O)(=O)O)c(N)c2c1O` as the compound, how does the filament length read?
Its filament length is 116%.

Same assay, conditions: His6-htau40 arachidonic acid fibrillization, TEM filament length; filament length at lower concentration; at 1 µM; stronger effect = lower value

How did the filament length turn out when `CN(C)c1ccc(/C=C2/C(=O)Nc3ccccc32)cc1` was run?
Its filament length is 94.5%.

Same assay, conditions: His6-htau40 arachidonic acid fibrillization, TEM filament length; filament length at lower concentration; at 1.6 µM; stronger effect = lower value

`N=C1C=CC(=C(c2ccc(N)cc2)c2ccc(N)cc2)C=C1` was tested. Which filament length did it give?
Its filament length is 114%.

Same assay, conditions: His6-htau40 arachidonic acid fibrillization, TEM filament length; filament length at lower concentration; at 2.1 µM; stronger effect = lower value

`COc1cccc2c1C(=N)c1c(O)c3c(c(O)c1C2=O)C[C@](O)(C(C)=O)C[C@@H]3O[C@H]1C[C@H](N)[C@@H](O)[C@H](C)O1` was tested. Which filament length did it give?
The filament length was 91.3%.

For `Cc1ccc2nc(-c3ccc(N=Nc4cc(S(=O)(=O)O)c5ccccc5c4O)cc3)sc2c1S(=O)(=O)O`, which filament length is on record?
The filament length was 100%.

— PubChem BioAssay AID991 (National Center for Advancing Translational Sciences (NCATS), 2007)
